# Measured values taken from PubChem BioAssay.
# Where “and” joins values, the source holds several entries; their conditions need not be identical. Equal values may be shown once. Calls of active or inactive are those of the source.
# Experiments:
# [1] = E. coli DRC41 culture turbidity changes, primary screen, E. coli filamentation inducer project, strain DRC41, OD650, 48 h (AID 1152);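 note: E. coli MC1000 strain DRC41 lacking acrAB efflux pump and sulA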; details: E. coli DRC41 (acrAB sulA); higher = more signal, called active from +8 up or from −8 down unless noted
# [2] = small-molecule binders of probe aLefty1, primary screen, biochemical, small-molecule microarray, 635/667 nm fluorescence (AID 1153); details: higher = more signal; small-molecule microarray, probe aLefty1, fluorescence unless noted;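 note: score merges spot fluorescence with signal-to-noise ratio from the scanned slide images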
# [3] = PSAC antagonists in infected red cells, primary screen, cell-based, P. falciparum Indochina, OD700, 1 h (AID 1154); details: P. falciparum Indochina infected RBC osmotic lysis; higher = more signal, called active from +8 up or from −8 down unless noted
# [4] = PSAC antagonists in infected red cells, primary screen, cell-based, P. falciparum Indochina, OD700, 2 h (AID 1155);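 note: lysis reports solute entry through the parasite surface anion channel PSAC; channel blockers reduce lysis of infected cells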; details: P. falciparum Indochina infected erythrocytes, osmotic lysis OD700; higher = more signal, called active from +8 up or from −8 down unless noted
# [5] = osmotic lysis modulators in infected erythrocytes, primary screen, PSAC antagonist project, cell-based, P. falciparum Indochina, OD700, 3 h (AID 1156); details: higher = more signal, called active from +8 up or from −8 down unless noted
# [6] = PSAC antagonists in infected red cells, primary screen, cell-based, P. falciparum Indochina, OD700, 18 h (AID 1157); details: P. falciparum Indochina infected erythrocytes, osmotic lysis OD700, 18 h; higher = more signal, called active from +8 up or from −8 down unless noted
# [7] = modulators of S6 phosphorylation in cells, primary screen, cell-based, A549, cytoblot, luminescence, serum-stimulated (AID 1158); details: A549 phospho-S6 cytoblot, 5 h, higher = more signal;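 note: serum-stimulated A549 lung adenocarcinoma cells; signal is phosphorylated S6 detected by cytoblot immunostaining with HRP secondary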
# [8] = target: NADPH oxidase 2 (Homo sapiens) (UniProt P04839); assay: NOX2-dependent H2O2 signal modulators, primary screen, NOX inhibitor project, cell-based, HEK293-NOX2, PMA-stimulated, Amplex Red fluorescence (AID 1159); details: 45 min; higher = more signal, called active from +8 up or from −8 down unless noted; note: test concentration not given here
# Chain of NADPH oxidase 2 (Homo sapiens) (P04839 whole entry, looked up): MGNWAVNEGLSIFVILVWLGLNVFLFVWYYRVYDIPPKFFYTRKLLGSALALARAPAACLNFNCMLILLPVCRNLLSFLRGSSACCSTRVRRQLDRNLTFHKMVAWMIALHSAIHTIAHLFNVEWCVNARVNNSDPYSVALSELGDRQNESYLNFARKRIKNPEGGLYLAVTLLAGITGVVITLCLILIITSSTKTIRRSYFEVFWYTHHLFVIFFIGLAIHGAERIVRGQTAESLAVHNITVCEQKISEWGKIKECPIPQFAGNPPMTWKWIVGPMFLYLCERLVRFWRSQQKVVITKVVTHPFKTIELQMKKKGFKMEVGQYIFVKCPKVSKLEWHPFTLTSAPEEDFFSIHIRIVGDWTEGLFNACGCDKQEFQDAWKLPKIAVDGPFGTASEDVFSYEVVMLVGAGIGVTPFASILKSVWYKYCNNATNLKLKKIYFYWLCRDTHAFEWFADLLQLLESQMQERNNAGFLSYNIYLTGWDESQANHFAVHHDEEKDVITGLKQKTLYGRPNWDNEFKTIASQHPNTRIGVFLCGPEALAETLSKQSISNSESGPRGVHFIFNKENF
# [9] = target: NADPH oxidase 4 (Homo sapiens) (UniProt Q9NPH5); assay: NOX4-dependent H2O2 signal modulators, primary screen, NOX inhibitor project, cell-based, HEK293-NOX4, tetracycline-induced, Amplex Red fluorescence (AID 1160); details: 45 min; higher = more signal, called active from +8 up or from −8 down unless noted
# Chain of NADPH oxidase 4 (Homo sapiens) (Q9NPH5 whole entry, looked up): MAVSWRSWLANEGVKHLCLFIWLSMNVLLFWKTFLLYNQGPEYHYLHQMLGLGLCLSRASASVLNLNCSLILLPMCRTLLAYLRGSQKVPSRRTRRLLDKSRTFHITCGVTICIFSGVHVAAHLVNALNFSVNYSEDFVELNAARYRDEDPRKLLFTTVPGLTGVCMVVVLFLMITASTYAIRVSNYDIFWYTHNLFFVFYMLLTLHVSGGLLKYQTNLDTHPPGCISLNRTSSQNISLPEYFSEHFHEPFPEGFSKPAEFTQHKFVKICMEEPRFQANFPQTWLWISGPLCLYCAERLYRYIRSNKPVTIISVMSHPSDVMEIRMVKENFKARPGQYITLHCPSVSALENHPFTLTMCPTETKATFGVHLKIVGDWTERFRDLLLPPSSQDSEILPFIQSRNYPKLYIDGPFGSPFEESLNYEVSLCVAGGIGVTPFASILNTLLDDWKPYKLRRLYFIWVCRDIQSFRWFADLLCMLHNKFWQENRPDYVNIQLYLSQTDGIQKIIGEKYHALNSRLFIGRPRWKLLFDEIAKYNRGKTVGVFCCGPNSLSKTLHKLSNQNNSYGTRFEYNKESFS
# [10] = target: NADPH oxidase 5 (Homo sapiens) (UniProt Q96PH1); assay: NOX5-dependent H2O2 signal modulators, primary screen, NOX inhibitor project, cell-based, HEK293-NOX5, Amplex Red fluorescence (AID 1161); details: HEK293-NOX5, ionomycin, 45 min, higher = more signal
# Chain of NADPH oxidase 5 (Homo sapiens) (Q96PH1 whole entry, looked up): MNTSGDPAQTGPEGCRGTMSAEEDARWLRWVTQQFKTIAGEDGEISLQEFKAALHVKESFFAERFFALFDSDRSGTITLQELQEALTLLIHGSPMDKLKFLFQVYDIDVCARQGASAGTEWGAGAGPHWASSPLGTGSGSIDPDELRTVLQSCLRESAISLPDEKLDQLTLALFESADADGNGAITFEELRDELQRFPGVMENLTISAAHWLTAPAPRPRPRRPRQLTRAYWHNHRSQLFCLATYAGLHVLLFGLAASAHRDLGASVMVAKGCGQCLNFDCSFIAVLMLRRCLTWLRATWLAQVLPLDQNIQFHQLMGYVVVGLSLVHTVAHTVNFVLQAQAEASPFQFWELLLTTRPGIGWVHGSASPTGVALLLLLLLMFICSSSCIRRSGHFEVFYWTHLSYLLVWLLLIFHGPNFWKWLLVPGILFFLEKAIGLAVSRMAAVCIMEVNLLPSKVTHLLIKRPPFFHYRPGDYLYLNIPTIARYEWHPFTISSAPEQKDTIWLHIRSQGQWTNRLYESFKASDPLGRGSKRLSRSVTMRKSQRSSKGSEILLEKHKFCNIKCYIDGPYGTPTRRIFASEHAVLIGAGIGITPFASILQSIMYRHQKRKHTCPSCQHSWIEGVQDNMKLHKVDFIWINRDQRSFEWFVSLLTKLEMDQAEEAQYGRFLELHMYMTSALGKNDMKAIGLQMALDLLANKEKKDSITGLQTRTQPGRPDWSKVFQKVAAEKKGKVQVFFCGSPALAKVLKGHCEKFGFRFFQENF
SMILES,z-score [1],composite z-score [2],z-score [3],z-score [4],z-score [5],z-score [6],z-score [7],z-score [8],z-score [9],z-score [10]
COC(=O)C1(C)C=C2C(=C(C)C(=O)C2C)CN1 (stereo not given),-1.84 (inactive),0.257,0.539 (inactive),0.405 (inactive),1.16 (inactive),0.643 (inactive),-0.232,-0.172 (inactive),-2.31 (inactive),-3.35
CCCc1cc2c(n1CCO)C(C)C1CN(C(=O)c3ccccc3)C(C)(C(=O)OC)C21 (stereo not given),-1.14 (inactive),0.549,2.33 (inactive),0.196 (inactive),0.101 (inactive),0.618 (inactive),-0.199,0.0961 (inactive),-2.55 (inactive),-2.35
CCCc1cc2c(n1Cc1ccc(C)cc1)C(C)C1CN(C(=O)c3ccccc3)C(C)(C(=O)OC)C21 (stereo not given),-0.692 (inactive),1.33,1.5 (inactive),-0.732 (inactive),0.454 (inactive),-1.81 (inactive),1.39,-0.714 (inactive),-0.757 (inactive),-3.63
COC(=O)[C@H]1C(=O)c2ccccc2O[C@@](C(=O)OC)(c2ccccc2)[C@@H]1c1ccccc1,0.0473 (inactive),-0.199,0.251 (inactive),-0.528 (inactive),-0.591 (inactive),-0.56 (inactive),-0.651,1.19 (inactive),0.752 (inactive),0.627
CCOC(=O)[C@H]1CC=C2C(=O)Oc3ccc(Br)cc3[C@@H]21,-0.704 (inactive),0.035,1.79 (inactive),1.03 (inactive),-0.0107 (inactive),0.756 (inactive),-0.747,-0.0356 (inactive),-1.75 (inactive),-0.445
CCCc1cc2c(n1Cc1cccc(Cl)c1)C(C)C1CN(C(=O)c3ccccc3)C(C)(C(=O)OC)C21 (stereo not given),-1.69 (inactive),0.235,2.02 (inactive),0.676 (inactive),1.22 (inactive),0.153 (inactive),-0.46,-1.21 (inactive),-2.3 (inactive),-2.42
OCc1ccc(C2=CC(C3CC3)N(Cc3sc4ccccc4c3Cl)CC2)cc1 (stereo not given),-2 (inactive),0.0253,13.6 (active),2.7 (inactive),0.258 (inactive),1.51 (inactive),-0.627,0.703 (inactive),-1.07 (inactive),-1.55
COc1cc2c(cc1O)C=[N+](C)CC2,1.13 (inactive),-0.147,2.39 (inactive),-0.687 (inactive),0.0284 (inactive),-0.752 (inactive),2.42,-3.74 (inactive),-2.03 (inactive),-2.13
COc1cc2c(cc1O)C(C)N(C)CC2 (stereo not given),1.01 (inactive),0.026,0.726 (inactive),0.0698 (inactive),-0.306 (inactive),0.107 (inactive),-0.0939,-2.93 (inactive),-1.92 (inactive),-2.86
C=C(CC1(C(C)NP(=O)(c2ccccc2)c2ccccc2)CC1)c1ccccc1 (stereo not given),-1.67 (inactive),0.603,2.42 (inactive),0.809 (inactive),0.512 (inactive),1.03 (inactive),0.984,-0.412 (inactive),-3.69 (inactive),-3.82
C[C@@H]1OC=C2[C@@H](O)[C@H]3O[C@H]3C(=O)[C@]23[C@H]1[C@H]1C2=C([C@@H](O)[C@H]4O[C@H]4C2=O)[C@@H]3O[C@@H]1C,-0.418 (inactive),-0.27,-0.531 (inactive),0.407 (inactive),-0.655 (inactive),0.0502 (inactive),0.0176,1.2 (inactive),0.214 (inactive),-0.31
CCCc1cc2c(n1Cc1ccco1)C(C)C1CN(C(=O)c3ccccc3)C(C)(C(=O)OC)C21 (stereo not given),-2.11 (inactive),0.439,5.21 (inactive),0.63 (inactive),0.952 (inactive),0.495 (inactive),-0.11,-1.61 (inactive),-6.73 (inactive),-3.84
CCOC(=O)[C@H]1CC=C2C(=O)Oc3ccccc3[C@@H]21,-0.59 (inactive),-0.106,1.27 (inactive),0.804 (inactive),0.458 (inactive),0.708 (inactive),-0.395,0.00603 (inactive),-0.285 (inactive),-0.275
C=C(CC1(CNP(=O)(c2ccccc2)c2ccccc2)CC1)c1ccccc1,-0.822 (inactive),0.241,1.41 (inactive),0.453 (inactive),1.07 (inactive),0.519 (inactive),-0.254,-0.335 (inactive),-0.4 (inactive),-2.42
COC(=O)NCC=Cc1nc(CCC=CC(=O)O[C@H]2CC3CC(=O)O[C@@H](C=CCC(C)C)C[C@@H]4CC[C@H](C)[C@@H](C[C@@H](OC)C[C@H](C2)O3)O4)co1,-0.0987 (inactive),-0.213,0.465 (inactive),0.0987 (inactive),-0.0546 (inactive),-0.195 (inactive),-0.975,0.902 (inactive),0.594 (inactive),-0.00689
CN1CCC(c2ccc(CO)cc2)=CC1C1CC1 (stereo not given),-0.492 (inactive),0.103,0.899 (inactive),0.0137 (inactive),-0.38 (inactive),0.0864 (inactive),-1.04,-0.477 (inactive),-0.169 (inactive),-0.0858

SMILES,z-score [1],composite z-score [2],z-score [3],z-score [4],z-score [5],z-score [6],z-score [7],z-score [8],z-score [9],z-score [10]
CN1CCC(c2ccc(CO)cc2)=CC1c1cccs1 (stereo not given),-0.0115 (inactive),-0.0111,5.23 (inactive),0.366 (inactive),0.377 (inactive),0.528 (inactive),-0.594,-0.822 (inactive),-1.01 (inactive),-1.21
COC(=O)[C@H]1[C@@H](O)[C@@]2(O)c3c(OC)cc(OC)cc3O[C@@]2(c2ccc(OC)cc2)[C@@H]1c1ccccc1,0.662 (inactive),-0.19,0.253 (inactive),0.0987 (inactive),-0.15 (inactive),-0.219 (inactive),-1.37,0.0111 (inactive),-0.0152 (inactive),0.219
CCc1cc2c(nc1CC)CCN(CCC(C)=NOC)C2,-1.88 (inactive),0.393,1.69 (inactive),1.29 (inactive),0.194 (inactive),0.612 (inactive),0.481,-0.0413 (inactive),-1.48 (inactive),1.13
CCCC[C@@H]1C[C@H]1[C@@H](NP(=O)(c1ccccc1)c1ccccc1)c1ccc(Cl)cc1,-1.26 (inactive),0.337,7.22 (inactive),1.78 (inactive),0.394 (inactive),0.788 (inactive),-0.554,-1.87 (inactive),-1.56 (inactive),0.453
OCc1ccc(C2=CC(c3cccs3)N(Cc3cccc(OC(F)(F)F)c3)CC2)cc1 (stereo not given),-0.915 (inactive),-0.148,3.92 (inactive),1.2 (inactive),-0.18 (inactive),0.822 (inactive),-0.0923,0.655 (inactive),-0.666 (inactive),-1.38
C[C@@H]1Cc2c(cnc3c2CN(C)CC3)CO1,-0.397 (inactive),-0.152,-0.0969 (inactive),-0.0787 (inactive),0.123 (inactive),0.0517 (inactive),-0.0609,1.5 (inactive),0.188 (inactive),-0.719
COC(=O)[C@@]1(Cc2ccccc2)[C@H]2c3cc(C(=O)N(C)C)[nH]c3C[C@H]2CN1C(=O)c1ccccc1,-1.41 (inactive),0.802,1.11 (inactive),0.322 (inactive),0.337 (inactive),0.766 (inactive),-0.519,0.434 (inactive),0.0256 (inactive),-3.03
COC(=O)[C@@]1(Cc2ccccc2)[C@H]2c3cc(C(=O)N(C)C)n(C)c3C[C@H]2CN1C(=O)c1ccccc1,-0.741 (inactive),0.113,1.24 (inactive),0.373 (inactive),0.747 (inactive),0.617 (inactive),0.553,0.294 (inactive),-0.0833 (inactive),-2.5
C[C@H]1O[C@H]2C3=C(C(=O)[C@@H]4O[C@@H]4[C@@H]3O)[C@@H]1[C@@H]1[C@@H](C)OC=C3[C@@H](O)[C@H]4O[C@H]4C(=O)[C@]312,-0.209 (inactive),-0.321,-0.49 (inactive),-0.569 (inactive),0.276 (inactive),-0.987 (inactive),1.5,-0.203 (inactive),-0.0614 (inactive),0.441
c1ccc(-c2cc3c(nc2-c2ccccc2)CCNC3)cc1,-0.539 (inactive),-0.101,1.39 (inactive),0.179 (inactive),0.484 (inactive),0.248 (inactive),-0.597,1.18 (inactive),0.286 (inactive),-0.433
CCCC=C(CCC)[C@@H](NP(=O)(c1ccccc1)c1ccccc1)c1ccccc1,-1.19 (inactive),0.547,4.03 (inactive),0.584 (inactive),0.689 (inactive),0.249 (inactive),1.02,-1.7 (inactive),-0.617 (inactive),0.842
CC1N(P(=O)(c2ccccc2)c2ccccc2)CC(O)(c2ccccc2)CC12CC2 (stereo not given),-1.36 (inactive) and -1.82 (inactive),-0.103 and 0.607,0.232 (inactive) and 0.667 (inactive),-0.0745 (inactive),0.716 (inactive) and 0.248 (inactive),0.593 (inactive) and 0.642 (inactive),-0.259 and -0.209,-0.427 (inactive) and -1.04 (inactive),-1.52 (inactive) and -0.626 (inactive),-3.13 and -2.02
COC(=O)[C@H]1[C@H](c2ccccc2)C(=O)[C@]2(O)c3ccccc3O[C@@]12c1ccccc1,-0.474 (inactive),-0.0523,-0.446 (inactive),-0.657 (inactive),0.126 (inactive),-0.564 (inactive),1.55,-0.181 (inactive),-1.55 (inactive),-0.324
O=P(c1ccccc1)(c1ccccc1)N1CC2(CC2)CC(O)(c2ccccc2)C1 (stereo not given),-1.16 (inactive),0.276,0.492 (inactive),0.585 (inactive),0.483 (inactive),0.741 (inactive),0.0869,-0.356 (inactive),-0.976 (inactive),-2.94
COC(=O)[C@@]1(Cc2ccc(F)cc2)[C@H]2c3cc(C(=O)N(C)C)[nH]c3C[C@H]2CN1C(=O)c1ccccc1,-0.652 [setting not given] (inactive),0.0738 [setting not given],1.37 [setting not given] (inactive),0.0978 [setting not given] (inactive),0.219 [setting not given] (inactive),0.641 [setting not given] (inactive),-0.393,0.33 [setting not given] (inactive),0.502 [setting not given] (inactive),-0.936
CN1CCc2nc(CO)c(CO)cc2C1,0.0958 (inactive),0.0504,0.297 (inactive),0.538 (inactive),-0.508 (inactive),0.101 (inactive),-0.121,1.62 (inactive),-1.25 (inactive),-0.795
